Here are results for 24 targets from the supplement of paper PMC10849652.

Holding throughout (test): log2 fold change, soluble protein after heating vs DMSO (PISA); higher = thermal stabilisation; K562 cells, 10 uM, 30 min; active = over 0.2 and 3.5 SD of the protein, either way, in both replicates (recomputed)
Compound in assay [1]: C1=CC=C(C=C1)[C@H](COC2=CC3=C(C=C2)NC(=O)N3)NC(=O)C4=CC=CN(C4=O)CC5=CC(=C(C=C5)F)F
The gist of the method:
(§1)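 Thermal stability values are relative to control samples and come from duplicates. They are expressed as log2 fold changes. For measurement, K562 cells (2×10^6 cells/mL) received 10 μM compound for 30 min, and aliquots were heated for 3 min over 48°C-58°C, pooled, and extracted at 4°C in PBS with 0.5% NP-40. Soluble protein, the supernatant after 21,000xg for 90 min, was quantified by TMTpro 16plex LC-MS/MS with equalised channel sums.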

Compound in assay [2]: CC1=C(SC2=C1C(=N[C@H](C3=NN=C(N32)C)CC(=O)N)C4=CC=C(C=C4)Cl)C
The gist of the method: as §1

Compound in assay [3]: CC1=C2C(=CC=C1)N=C(N(C2=O)C3=CC=CC=C3C)CN4C=NC5=C(N=CN=C54)N
The procedure, abridged: as §1

Compound in assay [4]: Cc1sc2c(c1C)C(c1ccc(Cl)cc1)=N[C@@H](CC(=O)OC(C)(C)C)c1nnc(C)n1-2
The procedure, abridged: as §1

Compound in assay [5]: c1ccc([C@@H]2C[C@H]2NC2CCNCC2)cc1
The gist of the method:
as §1

Targets with a hit are over-represented here; the source holds about 7,900 in all. About 0.6% of all pairs of compound and target were hits. A number with no mark means an inactive call.

UniProt Q9NWZ3, sequence (Q9NWZ3 whole entry, looked up): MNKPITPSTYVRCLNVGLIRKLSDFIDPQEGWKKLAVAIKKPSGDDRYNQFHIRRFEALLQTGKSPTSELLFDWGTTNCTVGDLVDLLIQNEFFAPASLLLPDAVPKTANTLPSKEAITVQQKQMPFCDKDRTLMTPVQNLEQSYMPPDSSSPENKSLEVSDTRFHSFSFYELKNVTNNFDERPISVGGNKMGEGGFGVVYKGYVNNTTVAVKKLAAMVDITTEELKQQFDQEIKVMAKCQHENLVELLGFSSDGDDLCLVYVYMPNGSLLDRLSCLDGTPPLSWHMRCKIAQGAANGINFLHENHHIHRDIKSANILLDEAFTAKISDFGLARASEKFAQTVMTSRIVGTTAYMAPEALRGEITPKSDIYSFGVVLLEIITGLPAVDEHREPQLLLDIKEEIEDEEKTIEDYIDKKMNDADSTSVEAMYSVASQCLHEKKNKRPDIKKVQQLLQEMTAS
UniProt Q14739, sequence (Q14739 whole entry, looked up): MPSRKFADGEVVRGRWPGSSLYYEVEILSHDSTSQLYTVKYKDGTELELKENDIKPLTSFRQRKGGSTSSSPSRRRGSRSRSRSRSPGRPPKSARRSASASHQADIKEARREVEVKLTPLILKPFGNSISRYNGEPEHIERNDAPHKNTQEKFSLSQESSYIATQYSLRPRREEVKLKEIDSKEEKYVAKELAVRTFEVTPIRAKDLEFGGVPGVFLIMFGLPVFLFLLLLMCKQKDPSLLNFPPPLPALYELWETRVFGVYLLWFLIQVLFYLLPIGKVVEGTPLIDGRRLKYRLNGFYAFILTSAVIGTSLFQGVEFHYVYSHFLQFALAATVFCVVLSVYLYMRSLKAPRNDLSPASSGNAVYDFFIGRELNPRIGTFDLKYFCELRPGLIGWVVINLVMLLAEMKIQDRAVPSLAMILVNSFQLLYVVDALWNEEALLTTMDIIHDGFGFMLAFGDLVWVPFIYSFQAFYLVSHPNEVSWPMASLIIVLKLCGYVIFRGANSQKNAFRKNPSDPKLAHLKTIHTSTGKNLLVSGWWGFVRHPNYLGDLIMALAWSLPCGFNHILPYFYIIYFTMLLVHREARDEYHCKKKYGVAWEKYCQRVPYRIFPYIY
UniProt P53778, sequence (P53778 whole entry, looked up): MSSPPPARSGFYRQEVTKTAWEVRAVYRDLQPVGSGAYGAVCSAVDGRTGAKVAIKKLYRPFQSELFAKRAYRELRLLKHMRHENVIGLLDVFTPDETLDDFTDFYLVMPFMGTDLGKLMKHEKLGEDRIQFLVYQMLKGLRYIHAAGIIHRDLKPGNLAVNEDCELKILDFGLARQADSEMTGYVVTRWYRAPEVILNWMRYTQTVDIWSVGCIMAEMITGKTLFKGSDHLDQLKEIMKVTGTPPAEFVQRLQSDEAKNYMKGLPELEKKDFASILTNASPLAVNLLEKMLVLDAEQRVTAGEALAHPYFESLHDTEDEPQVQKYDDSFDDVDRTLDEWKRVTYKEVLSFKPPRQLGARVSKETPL
UniProt Q96A72, sequence (Q96A72 whole entry, looked up): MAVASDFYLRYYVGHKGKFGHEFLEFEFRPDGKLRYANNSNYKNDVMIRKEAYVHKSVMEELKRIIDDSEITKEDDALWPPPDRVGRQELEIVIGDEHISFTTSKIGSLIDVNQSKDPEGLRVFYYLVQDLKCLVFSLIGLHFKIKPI
UniProt P22692, sequence (P22692 whole entry, looked up): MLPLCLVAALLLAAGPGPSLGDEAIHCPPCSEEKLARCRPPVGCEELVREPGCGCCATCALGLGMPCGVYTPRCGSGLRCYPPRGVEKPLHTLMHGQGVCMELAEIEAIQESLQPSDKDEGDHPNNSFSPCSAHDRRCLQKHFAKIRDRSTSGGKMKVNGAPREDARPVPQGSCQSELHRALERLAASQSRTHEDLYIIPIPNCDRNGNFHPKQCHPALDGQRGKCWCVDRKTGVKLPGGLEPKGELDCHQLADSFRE
UniProt Q9H6K1, sequence (Q9H6K1 whole entry, looked up): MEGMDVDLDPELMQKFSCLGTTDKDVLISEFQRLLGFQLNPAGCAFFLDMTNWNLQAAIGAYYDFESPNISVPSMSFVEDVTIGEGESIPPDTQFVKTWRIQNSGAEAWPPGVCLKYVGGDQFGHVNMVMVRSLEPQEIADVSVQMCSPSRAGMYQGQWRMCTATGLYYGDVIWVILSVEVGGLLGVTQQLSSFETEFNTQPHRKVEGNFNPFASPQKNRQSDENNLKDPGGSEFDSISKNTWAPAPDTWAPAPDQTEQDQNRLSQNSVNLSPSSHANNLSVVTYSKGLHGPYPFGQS
UniProt Q07666, sequence (Q07666 whole entry, looked up): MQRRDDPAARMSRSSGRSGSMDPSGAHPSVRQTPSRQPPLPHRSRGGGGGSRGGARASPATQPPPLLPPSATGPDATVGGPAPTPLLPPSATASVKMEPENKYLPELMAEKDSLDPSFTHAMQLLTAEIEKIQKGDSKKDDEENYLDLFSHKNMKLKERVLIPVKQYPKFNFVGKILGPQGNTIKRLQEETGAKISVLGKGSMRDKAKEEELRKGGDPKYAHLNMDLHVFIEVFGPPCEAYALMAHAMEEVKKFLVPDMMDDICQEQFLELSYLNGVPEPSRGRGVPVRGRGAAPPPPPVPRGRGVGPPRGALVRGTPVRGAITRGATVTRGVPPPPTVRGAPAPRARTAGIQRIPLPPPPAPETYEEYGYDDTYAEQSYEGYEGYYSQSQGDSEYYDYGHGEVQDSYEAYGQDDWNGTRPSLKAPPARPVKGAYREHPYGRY
UniProt Q14624, sequence (Q14624 whole entry, looked up): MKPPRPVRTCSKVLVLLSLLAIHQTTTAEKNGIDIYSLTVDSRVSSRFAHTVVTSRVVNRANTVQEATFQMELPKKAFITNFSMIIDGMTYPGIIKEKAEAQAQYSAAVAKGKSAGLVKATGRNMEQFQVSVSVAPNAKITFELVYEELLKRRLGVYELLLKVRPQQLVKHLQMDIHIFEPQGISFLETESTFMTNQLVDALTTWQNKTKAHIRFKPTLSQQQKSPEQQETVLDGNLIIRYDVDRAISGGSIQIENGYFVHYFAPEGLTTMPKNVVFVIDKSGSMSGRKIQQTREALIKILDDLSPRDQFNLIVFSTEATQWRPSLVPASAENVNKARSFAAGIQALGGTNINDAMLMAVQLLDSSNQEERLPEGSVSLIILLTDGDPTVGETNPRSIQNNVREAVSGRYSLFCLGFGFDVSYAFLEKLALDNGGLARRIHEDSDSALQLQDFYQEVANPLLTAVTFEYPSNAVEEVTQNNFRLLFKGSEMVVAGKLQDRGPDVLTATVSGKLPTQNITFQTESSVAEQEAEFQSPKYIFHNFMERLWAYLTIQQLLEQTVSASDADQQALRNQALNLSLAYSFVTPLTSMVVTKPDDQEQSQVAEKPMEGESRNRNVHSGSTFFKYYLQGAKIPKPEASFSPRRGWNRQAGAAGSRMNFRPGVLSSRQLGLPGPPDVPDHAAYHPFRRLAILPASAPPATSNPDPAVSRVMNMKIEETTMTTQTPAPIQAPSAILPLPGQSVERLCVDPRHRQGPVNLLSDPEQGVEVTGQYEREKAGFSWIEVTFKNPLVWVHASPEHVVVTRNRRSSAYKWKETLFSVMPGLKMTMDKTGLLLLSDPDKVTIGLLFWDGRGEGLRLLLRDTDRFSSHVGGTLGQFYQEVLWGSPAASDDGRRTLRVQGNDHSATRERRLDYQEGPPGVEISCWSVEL
UniProt Q6P9B6, sequence (Q6P9B6 whole entry, looked up): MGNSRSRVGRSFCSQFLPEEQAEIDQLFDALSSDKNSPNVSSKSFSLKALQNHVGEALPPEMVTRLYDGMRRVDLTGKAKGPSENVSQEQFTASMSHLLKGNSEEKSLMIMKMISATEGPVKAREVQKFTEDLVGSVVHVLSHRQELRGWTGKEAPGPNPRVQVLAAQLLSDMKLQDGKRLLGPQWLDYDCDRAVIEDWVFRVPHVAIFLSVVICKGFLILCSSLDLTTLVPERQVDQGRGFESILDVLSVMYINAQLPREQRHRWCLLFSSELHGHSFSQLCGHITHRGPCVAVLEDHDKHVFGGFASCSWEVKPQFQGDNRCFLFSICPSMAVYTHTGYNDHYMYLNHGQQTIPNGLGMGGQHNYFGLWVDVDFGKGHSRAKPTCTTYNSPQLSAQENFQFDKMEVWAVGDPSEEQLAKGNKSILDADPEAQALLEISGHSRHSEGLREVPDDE
UniProt P36507, sequence (P36507 whole entry, looked up): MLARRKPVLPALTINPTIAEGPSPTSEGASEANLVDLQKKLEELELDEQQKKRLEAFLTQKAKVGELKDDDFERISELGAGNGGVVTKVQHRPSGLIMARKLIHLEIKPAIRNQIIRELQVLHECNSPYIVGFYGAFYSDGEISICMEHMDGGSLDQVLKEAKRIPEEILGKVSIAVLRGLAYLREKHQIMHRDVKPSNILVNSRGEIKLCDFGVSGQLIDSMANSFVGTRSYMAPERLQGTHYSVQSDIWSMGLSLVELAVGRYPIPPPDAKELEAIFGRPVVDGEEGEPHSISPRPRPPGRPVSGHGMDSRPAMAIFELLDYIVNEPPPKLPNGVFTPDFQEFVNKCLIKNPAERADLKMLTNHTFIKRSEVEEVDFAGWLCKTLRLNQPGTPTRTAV

In the case of LTV1 (UniProt Q96GA3), the log2 fold change in assay [1] is -0.02; in assay [2] it was -0.137; in assay [3] it was -0.033; in assay [4] it was 0.17; in assay [5] it was 0.
Consider MAP4K4 isoform 3 (UniProt O95819), for which the log2 fold change is 0.009 in assay [1]; 0.032 in assay [2]; 0.044 in assay [3]; 0.04 in assay [4]; 0.264 (active) in assay [5].
The like results for KHDRBS1 (UniProt Q07666) were, in that order, -0.038, -0.018, -0.025, 0.055 and -0.021.
Consider IK (UniProt Q13123), for which the log2 fold change in assay [1] is 0.023; in assay [2], -0.067; in assay [3], -0.006; in assay [4], 0.041; in assay [5], -0.045.
Take IRAK4 (UniProt Q9NWZ3): the log2 fold change was -0.077 in assay [1]; -0.006 in assay [2]; 0.009 in assay [3]; -0.012 in assay [4]; -0.056 in assay [5].
Regarding LGALS8 isoform 2 (UniProt O00214), the log2 fold change in assay [1] is -0.032; in assay [2] it was 0.011; in assay [3], -0.166; in assay [4] it was -0.022; in assay [5] it was -0.12.
Turning to MAGOHB (UniProt Q96A72), the log2 fold change was 0.02 in assay [1]; 0.042 in assay [2]; 0.079 in assay [3]; -0.153 in assay [4]; -0.129 in assay [5].
The like results for KPNA6 (UniProt O60684) were, in that order, -0.017, -0.046, 0.093, 0.105 and 0.07.
Take KIF3B (UniProt O15066): the log2 fold change was -0.068 in assay [1]; -0.014 in assay [2]; 0.028 in assay [3]; 0.09 in assay [4]; -0.054 in assay [5].
The like results for LMBRD2 (UniProt Q68DH5) were, in that order, 0.029, 0.084, 0.06, -0.12 and -0.035.
The like results for ITIH4 (UniProt Q14624) were, in that order, -0.088, 0.015, 0.089, -0.133 and -0.006.
In the same order, the values of LBR (UniProt Q14739) are -0.105, 0.051, 0.011, -0.054 and -0.005.
Consider ILRUN (UniProt Q9H6K1), for which the log2 fold change in assay [1] is 0.029; in assay [2], 0.031; in assay [3] it was 0.119; in assay [4], 0.014; in assay [5], -0.009.
LIMD1 (UniProt Q9UGP4): the log2 fold change is 0.006 in assay [1]; 0.004 in assay [2]; -0.014 in assay [3]; -0.005 in assay [4]; 0.028 in assay [5].
As to LONP2 (UniProt Q86WA8), the log2 fold change in assay [1] is -0.036; in assay [2], 0.009; in assay [3], 0.02; in assay [4], 0.009; in assay [5] it was -0.147.
For the target MAP2K2 (UniProt P36507), the log2 fold change in assay [1] is 0.034; in assay [2], 0.065; in assay [3], 0.073; in assay [4], -0.027; in assay [5], -0.067.
For LARP1 (UniProt Q6PKG0), the log2 fold change in assay [1] is 0.002; in assay [2], -0.046; in assay [3], -0.046; in assay [4], 0.151; in assay [5], -0.002.
For the target MEAK7 (UniProt Q6P9B6), the log2 fold change in assay [1] was -0.009; in assay [2], 0.051; in assay [3] it was 0.042; in assay [4], -0.009; in assay [5] it was -0.048.
As for MIER1 isoform 12 (UniProt Q8N108), the log2 fold change in assay [1] was -0.012; in assay [2] it was 0.073; in assay [3] it was 0.059; in assay [4], 0.016; in assay [5] it was 0.02.
IRF2BPL (UniProt Q9H1B7): the log2 fold change is -0.051 in assay [1]; 0.027 in assay [2]; 0.001 in assay [3]; -0.067 in assay [4]; -0.043 in assay [5].
In the same order, the values of MAPKAPK2 (UniProt P49137) are -0.047, 0.064, 0.012, 0.013 and -0.056.
In the same order, the values of MAPK12 (UniProt P53778) are -0.022, 0.017, 0.026, 0.008 and -0.002.
Regarding IGFBP4 (UniProt P22692), the log2 fold change in assay [1] was -0.019; in assay [2], -0.046; in assay [3], 0.087; in assay [4], -0.103; in assay [5], 0.148.
The like results for MAP1LC3B2 (UniProt A6NCE7) were, in that order, 0.015, 0.113, 0.021, -0.015 and -0.073.
